Molecules are shown by their SMILES. For some assays here: Potency and affinity values are given separately.

Holding throughout (parameters): scale not given: direction of the effect not stated beside the values
In experiment [1] the target is Protein translocase subunit SecA (Escherichia coli (strain K12)) (UniProt P10408). Description: Assay to Identify E. coli SecA ATPase Inhibitors. Type of experiment: functional. The conditions noted are these: 30 µM.
Experiment [2] has as its target T1, Ubiquitin-activating enzyme e1, putative (Leishmania donovani (strain BPK282A1)) (UniProt E9BSI1).
T1 sequence (whole entry): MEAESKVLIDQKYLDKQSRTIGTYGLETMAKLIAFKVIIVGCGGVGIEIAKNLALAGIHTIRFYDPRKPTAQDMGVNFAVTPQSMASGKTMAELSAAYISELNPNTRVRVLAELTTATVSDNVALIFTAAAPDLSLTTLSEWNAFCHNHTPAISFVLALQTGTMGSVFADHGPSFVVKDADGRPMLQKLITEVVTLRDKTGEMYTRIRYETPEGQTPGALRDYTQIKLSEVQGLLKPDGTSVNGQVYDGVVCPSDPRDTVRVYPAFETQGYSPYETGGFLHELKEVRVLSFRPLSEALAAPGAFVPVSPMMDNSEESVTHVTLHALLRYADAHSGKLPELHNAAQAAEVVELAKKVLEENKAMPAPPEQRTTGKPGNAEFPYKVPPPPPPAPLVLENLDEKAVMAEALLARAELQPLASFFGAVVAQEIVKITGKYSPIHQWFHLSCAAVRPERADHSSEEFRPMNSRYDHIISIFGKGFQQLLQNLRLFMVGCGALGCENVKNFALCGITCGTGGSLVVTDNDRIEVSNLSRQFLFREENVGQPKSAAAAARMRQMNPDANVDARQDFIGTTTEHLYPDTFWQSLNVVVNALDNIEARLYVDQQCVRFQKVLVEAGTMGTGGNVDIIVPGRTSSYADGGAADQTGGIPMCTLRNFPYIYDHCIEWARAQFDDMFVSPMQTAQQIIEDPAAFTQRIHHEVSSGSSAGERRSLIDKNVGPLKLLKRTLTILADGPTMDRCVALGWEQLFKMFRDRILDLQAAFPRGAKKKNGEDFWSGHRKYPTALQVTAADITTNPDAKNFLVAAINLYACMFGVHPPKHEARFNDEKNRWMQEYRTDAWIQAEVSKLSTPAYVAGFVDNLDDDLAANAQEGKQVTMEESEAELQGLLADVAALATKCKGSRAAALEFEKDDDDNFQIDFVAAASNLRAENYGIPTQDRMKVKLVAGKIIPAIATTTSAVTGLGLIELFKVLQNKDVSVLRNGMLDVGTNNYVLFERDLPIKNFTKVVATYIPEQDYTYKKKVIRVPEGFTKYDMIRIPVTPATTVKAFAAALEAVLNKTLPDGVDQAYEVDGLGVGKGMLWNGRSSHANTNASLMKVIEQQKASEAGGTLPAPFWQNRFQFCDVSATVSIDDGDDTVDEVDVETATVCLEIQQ
In words: Leishmania donovani Ubiquitin Activating Enzyme (LdE1). As to conditions: 30 µM. The format is functional.

The target of experiment [3] is AMP-activated protein kinase, AMPK (Homo sapiens) (UniProt P54646+O43741+P54619+Q9UGJ0+Q9Y478+Q13131+Q9UGI9). Description: AMP-dependent Kinase enzyme assay. An in vitro enzyme assay that detects ADP turnover that is directly proportional to AMPK activity. This uses naive AMPK that is activated during the assay with MK-8722. Type of experiment: functional. The conditions noted are these: 30 µM.

The target of experiment [4] is Sialic acid-binding Ig-like lectin 9 (Homo sapiens) (UniProt Q9Y336). In words: Hs-Siglec9 ALPHAscreen SOP 20170721. As to conditions: 10 µM.
Chain of Sialic acid-binding Ig-like lectin 9 (Homo sapiens) (Q9Y336 whole entry): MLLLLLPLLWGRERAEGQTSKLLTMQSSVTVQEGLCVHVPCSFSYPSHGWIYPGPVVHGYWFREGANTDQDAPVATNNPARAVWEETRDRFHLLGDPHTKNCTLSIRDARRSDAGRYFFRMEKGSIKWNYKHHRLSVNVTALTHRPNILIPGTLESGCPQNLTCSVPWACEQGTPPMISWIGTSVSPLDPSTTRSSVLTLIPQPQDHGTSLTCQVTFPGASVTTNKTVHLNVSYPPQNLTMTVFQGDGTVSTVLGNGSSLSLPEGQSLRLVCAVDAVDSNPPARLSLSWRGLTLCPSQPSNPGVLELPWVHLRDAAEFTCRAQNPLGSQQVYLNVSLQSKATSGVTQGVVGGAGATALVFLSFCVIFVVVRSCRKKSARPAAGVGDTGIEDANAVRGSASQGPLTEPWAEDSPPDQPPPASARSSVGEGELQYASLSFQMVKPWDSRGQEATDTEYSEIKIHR
The test system of the next experiment is Trypanosoma cruzi. In words: Trypanosoma cruzi phosphomannomutase and mannose-1-phosphate guanylyltransferase assay. As to conditions: 10 µM. Type of experiment: functional.
The target of experiment [5] is T2, Arginase-2, mitochondrial (Homo sapiens) (UniProt P78540).
T2 sequence (whole entry): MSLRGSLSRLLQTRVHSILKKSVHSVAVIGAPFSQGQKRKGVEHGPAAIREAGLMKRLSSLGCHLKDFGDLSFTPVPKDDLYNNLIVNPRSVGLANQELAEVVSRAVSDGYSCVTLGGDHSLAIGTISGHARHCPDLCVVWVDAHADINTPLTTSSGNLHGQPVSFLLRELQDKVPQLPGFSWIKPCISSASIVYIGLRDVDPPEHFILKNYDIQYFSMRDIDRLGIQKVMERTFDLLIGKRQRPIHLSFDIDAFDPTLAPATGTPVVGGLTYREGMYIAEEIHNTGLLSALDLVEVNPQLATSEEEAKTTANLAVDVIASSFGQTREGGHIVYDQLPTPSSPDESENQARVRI
In words: in vitro enzyme assay to detect the production of urea directly proportional to the activity of Arginase II. Also: in the data most compounds retested in dose-response had high values. The format is functional. The conditions noted are these: 33.3 µM.

Experiment [6] concerns the target T3, Proteasome subunit beta (Trypanosoma cruzi) (UniProt O96673).
T3 sequence (whole entry): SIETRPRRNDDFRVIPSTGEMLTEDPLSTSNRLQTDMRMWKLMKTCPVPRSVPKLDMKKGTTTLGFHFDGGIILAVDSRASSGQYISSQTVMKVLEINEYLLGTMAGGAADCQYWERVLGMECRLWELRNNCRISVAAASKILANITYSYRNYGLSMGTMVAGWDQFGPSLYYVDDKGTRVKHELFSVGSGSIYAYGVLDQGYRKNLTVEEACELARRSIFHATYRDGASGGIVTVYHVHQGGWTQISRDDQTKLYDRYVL
In words: Trypanosoma cruzi proteasome chymotrypsin-like activity (TcProtChymo) assay. Also: in the data most compounds retested in dose-response had high values. Type of experiment: functional. The conditions noted are these: 9.37 µM.

The species entered for a further experiment is Homo sapiens. Description: To identify inhibition of the IFN signalling (Jak-Stat) pathway via expression of an eGFP reporter gene under the control of an IFN-stimulated response element (ISRE) containing MxA promoter. Type of experiment: functional. As to conditions: 30 µM.
The target in experiment [7] is T4, Tyrosyl-tRNA synthetase, putative (Trypanosoma cruzi (strain CL Brener)) (UniProt Q4DSP6).
T4 sequence (whole entry): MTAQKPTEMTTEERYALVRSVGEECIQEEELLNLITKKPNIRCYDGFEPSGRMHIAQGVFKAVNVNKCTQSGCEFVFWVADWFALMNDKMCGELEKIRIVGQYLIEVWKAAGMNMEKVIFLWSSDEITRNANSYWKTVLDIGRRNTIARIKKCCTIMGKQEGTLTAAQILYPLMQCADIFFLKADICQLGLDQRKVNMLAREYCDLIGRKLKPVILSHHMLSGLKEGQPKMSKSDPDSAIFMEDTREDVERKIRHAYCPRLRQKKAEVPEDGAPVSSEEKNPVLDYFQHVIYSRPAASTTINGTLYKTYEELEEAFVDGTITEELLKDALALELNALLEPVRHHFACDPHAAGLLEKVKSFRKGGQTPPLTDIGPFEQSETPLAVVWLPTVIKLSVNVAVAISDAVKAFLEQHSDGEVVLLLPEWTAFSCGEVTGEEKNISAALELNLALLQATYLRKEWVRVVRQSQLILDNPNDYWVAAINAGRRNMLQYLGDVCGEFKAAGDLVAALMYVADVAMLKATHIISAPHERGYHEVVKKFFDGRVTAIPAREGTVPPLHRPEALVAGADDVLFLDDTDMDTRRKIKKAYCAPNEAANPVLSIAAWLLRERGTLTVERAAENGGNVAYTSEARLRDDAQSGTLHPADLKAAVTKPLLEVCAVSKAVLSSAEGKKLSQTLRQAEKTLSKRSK
Description: Trypanosoma cruzi tyrosyl tRNA synthetase (TcYRS) _High Tyrosine SOP. Also: in the data most compounds retested in dose-response had high values. Type of experiment: functional. As to conditions: 30 µM.

For experiment [8], the target named is T4, Tyrosyl-tRNA synthetase, putative (Trypanosoma cruzi (strain CL Brener)). Description: Trypanosoma cruzi tyrosyl tRNA synthetase (TcYRS) SOP. As to conditions: 30 µM. The format is functional.
The target in experiment [9] is Chromo domain-containing protein 1 (Saccharomyces cerevisiae (strain ATCC 204508 / S288c) (Baker's yeast)) (UniProt P32657). In words: ScCHD-1 Enzyme Inhibition Assay. Also: in the data most compounds retested in dose-response had high values. The format is functional. The conditions noted are these: 30 µM.
Chain of Chromo domain-containing protein 1 (Saccharomyces cerevisiae (strain ATCC 204508 / S288c) (Baker's yeast)) (P32657 whole entry, the tested form may be a part): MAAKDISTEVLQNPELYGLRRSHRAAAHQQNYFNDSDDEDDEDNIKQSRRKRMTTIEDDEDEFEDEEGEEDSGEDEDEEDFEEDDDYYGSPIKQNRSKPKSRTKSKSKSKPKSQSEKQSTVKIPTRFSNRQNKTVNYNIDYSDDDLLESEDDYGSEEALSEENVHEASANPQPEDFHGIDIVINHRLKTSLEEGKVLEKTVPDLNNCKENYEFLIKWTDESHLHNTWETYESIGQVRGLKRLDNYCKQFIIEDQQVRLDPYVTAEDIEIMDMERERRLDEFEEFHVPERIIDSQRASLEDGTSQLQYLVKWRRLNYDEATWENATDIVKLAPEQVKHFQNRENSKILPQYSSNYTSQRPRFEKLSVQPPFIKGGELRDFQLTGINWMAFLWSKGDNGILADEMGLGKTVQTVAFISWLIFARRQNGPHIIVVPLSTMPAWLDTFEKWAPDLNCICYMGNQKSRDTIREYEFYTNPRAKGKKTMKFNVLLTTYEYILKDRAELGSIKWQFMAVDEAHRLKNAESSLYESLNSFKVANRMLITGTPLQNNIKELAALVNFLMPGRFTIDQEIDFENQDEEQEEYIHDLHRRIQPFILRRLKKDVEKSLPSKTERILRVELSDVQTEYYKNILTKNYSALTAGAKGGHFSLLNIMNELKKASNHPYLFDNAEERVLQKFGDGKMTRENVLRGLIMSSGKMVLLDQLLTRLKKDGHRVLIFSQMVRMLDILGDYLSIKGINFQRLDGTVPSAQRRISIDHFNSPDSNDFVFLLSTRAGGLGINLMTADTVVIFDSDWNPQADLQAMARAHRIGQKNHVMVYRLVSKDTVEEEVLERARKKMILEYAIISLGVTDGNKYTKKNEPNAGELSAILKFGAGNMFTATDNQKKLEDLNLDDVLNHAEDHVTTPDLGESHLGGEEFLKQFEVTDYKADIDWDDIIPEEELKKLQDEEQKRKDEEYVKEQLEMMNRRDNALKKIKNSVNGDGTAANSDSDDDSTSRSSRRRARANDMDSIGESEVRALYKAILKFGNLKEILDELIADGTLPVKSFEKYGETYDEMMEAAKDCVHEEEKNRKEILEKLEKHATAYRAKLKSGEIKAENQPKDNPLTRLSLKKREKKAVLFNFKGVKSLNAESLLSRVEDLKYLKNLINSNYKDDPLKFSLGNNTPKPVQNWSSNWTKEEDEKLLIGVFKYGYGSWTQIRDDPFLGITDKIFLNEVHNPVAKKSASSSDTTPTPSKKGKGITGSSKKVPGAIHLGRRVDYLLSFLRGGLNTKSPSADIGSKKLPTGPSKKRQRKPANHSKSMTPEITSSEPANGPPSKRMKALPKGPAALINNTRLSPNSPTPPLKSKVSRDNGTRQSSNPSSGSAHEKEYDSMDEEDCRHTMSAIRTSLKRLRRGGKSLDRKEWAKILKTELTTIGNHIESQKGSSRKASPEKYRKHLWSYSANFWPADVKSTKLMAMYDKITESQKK

Chain of Protein translocase subunit SecA (Escherichia coli (strain K12)) (P10408 whole entry): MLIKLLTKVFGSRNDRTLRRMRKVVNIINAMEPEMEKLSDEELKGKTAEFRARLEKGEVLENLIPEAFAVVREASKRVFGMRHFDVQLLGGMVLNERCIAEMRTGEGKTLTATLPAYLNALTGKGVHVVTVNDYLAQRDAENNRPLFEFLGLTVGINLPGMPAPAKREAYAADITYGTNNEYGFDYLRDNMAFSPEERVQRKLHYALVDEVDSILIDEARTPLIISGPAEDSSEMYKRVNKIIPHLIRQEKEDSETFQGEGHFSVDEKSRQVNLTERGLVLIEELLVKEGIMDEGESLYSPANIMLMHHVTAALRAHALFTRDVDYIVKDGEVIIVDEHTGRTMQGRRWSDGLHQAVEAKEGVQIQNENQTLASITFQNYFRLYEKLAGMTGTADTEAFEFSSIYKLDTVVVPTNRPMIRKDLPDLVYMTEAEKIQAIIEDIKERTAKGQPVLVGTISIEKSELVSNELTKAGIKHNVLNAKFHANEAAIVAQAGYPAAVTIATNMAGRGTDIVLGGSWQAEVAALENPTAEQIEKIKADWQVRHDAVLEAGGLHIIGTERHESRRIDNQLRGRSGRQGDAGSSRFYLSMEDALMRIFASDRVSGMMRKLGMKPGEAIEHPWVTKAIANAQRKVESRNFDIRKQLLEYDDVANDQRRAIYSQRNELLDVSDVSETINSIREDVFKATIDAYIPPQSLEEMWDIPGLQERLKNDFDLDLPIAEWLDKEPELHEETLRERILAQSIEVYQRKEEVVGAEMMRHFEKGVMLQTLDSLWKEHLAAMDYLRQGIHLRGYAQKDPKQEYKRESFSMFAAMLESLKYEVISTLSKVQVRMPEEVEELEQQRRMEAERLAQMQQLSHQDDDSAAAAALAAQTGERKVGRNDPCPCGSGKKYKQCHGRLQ

Regarding `CS(=O)(=O)N1CCC(Oc2ccc(C(=O)N3CCSCC3)cc2Cl)CC1`, the Percent Effect is -2.47% in experiment [1]; 9.72% in experiment [2]; 3.27% in experiment [3]; 18.5% in [4]; 4.37% in the experiment on Trypanosoma cruzi; -2.21% in [5]. The Percent Effect in experiment [6] is 3.86%; in the experiment listed under Homo sapiens it was 25.7%; in experiment [7], 3.16%; in [8], 7.69%; in experiment [9], -2.42%.

As to `Cc1ccccc1S(=O)(=O)NC(=O)CSc1ccc2c(c1)OCCO2`, the Percent Effect in experiment [1] is -0.381%; in [2] it was 1.39%; in [3], -0.933%; in experiment [4], -9.91%; in the experiment on Trypanosoma cruzi, -3.21%; in [5] it was 0%. For the same compound, the Percent Effect was 10% in [6]; 1.45% in the experiment filed under Homo sapiens; -11.6% in [7]; -7.69% in [8]; 0.792% in [9].

On to `O=C(Nc1cccnc1)N1CCC(n2ccc(C(F)(F)F)n2)CC1`, for which the Percent Effect in experiment [1] is -7.93%; in experiment [2] it was 8.22%; in [3], -4.95%; in experiment [4], 13%; with Trypanosoma cruzi, 3.72%; in [5] it was -0.909%. The Percent Effect is 10.5% in experiment [6]; 2.75% in the experiment listed under Homo sapiens; 1.07% in experiment [7]; 10% in experiment [8]; -5.84% in experiment [9].

Consider `O=C(Cc1csc(-c2ccco2)n1)N1CCN(c2cnccn2)CC1`, for which the Percent Effect in experiment [1] is -3.21%; in experiment [2] it was 13.9%; in [3], -1.6%; in experiment [4], 4.73%; in the experiment on Trypanosoma cruzi, 0.718%; in experiment [5], -1.94%. The Percent Effect is 17.5% in experiment [6]; 13.5% in the experiment filed under Homo sapiens; 11.5% in experiment [7]; 22.8% in [8]; -30.1% in experiment [9].

Regarding `CC(C)c1noc(C(C)N2CCN(Cc3ccccc3C#N)CC2)n1` (stereo not given), the Percent Effect is -0.614% in [1]; -2.63% in [2]; -8.38% in experiment [3]; 2.79% in experiment [4]; 4.58% in the experiment on Trypanosoma cruzi; -2.52% in experiment [5]. In addition, the Percent Effect in experiment [6] was 3.81%; in the experiment filed under Homo sapiens, 10.1%; in experiment [7], -3.45%; in experiment [8], 3.7%; in [9], 2.36%.

Take `COC[C@H]1CCC[C@]12CN(C(=O)NCc1ccccc1)CCO2`: the Percent Effect in [1] is -5%; in [2] it was 20%; in [3] it was -4.55%; in experiment [4], 9.51%; with Trypanosoma cruzi, 2.75%; in experiment [5], -7.22%. The Percent Effect in [6] was 13.5%; in the experiment listed under Homo sapiens, 2.52%; in experiment [7], 3.17%; in experiment [8], 10.3%; in [9], -9.21%.

Regarding `COCCOc1ccc(NC(=O)N2CCCC2c2ccncc2)cn1` (stereo not given), the Percent Effect in experiment [1] is -2.75%; in [2], 0%; in experiment [3], 2.9%; in experiment [4], 5.29%; in the experiment with Trypanosoma cruzi, 2.64%; in experiment [5] it was -1.47%. Further, the Percent Effect was 12.8% in experiment [6]; 11.5% in the experiment filed under Homo sapiens; 1.91% in experiment [7]; 0% in [8]; -22.2% in experiment [9].

Regarding `CCC1=N[C@@]2(CC[C@@H]3CN(CC4CC4)C[C@@H]32)C(=O)N1C`, the Percent Effect in [1] was -4.94%; in experiment [2], 10.8%; in [3] it was 1.5%; in experiment [4], 0.724%; in the experiment on Trypanosoma cruzi, -1.86%; in [5], 0.319%. In addition, the Percent Effect in experiment [6] is 19.2%; in the experiment listed under Homo sapiens, -28.1%; in experiment [7], 0%; in experiment [8] it was 15.4%; in experiment [9], -3.77%.

For `COc1ccc(C(=O)NCC(c2cccn2C)N2CCCC2)c(OC)c1` (stereo not given), the Percent Effect is -5.97% in experiment [1]; 13% in experiment [2]; -5.29% in [3]; -1.12% in experiment [4]; 1.08% in the experiment on Trypanosoma cruzi; -1.94% in experiment [5]. Besides, the Percent Effect is 18.3% in experiment [6]; -21.8% in the experiment filed under Homo sapiens; 6.35% in [7]; 11.5% in experiment [8]; -8.35% in [9].

On to `CC(NC(=O)NCC1(c2ccc(F)cc2)CCC1)c1nncn1C` (stereo not given), for which the Percent Effect in experiment [1] is -5.85%; in experiment [2] it was 15.8%; in experiment [3], 2.85%; in experiment [4], 8.69%; in the experiment with Trypanosoma cruzi, -3.83%; in experiment [5], 0%. Also, the Percent Effect in experiment [6] stood at 2.62%; in the experiment filed under Homo sapiens, 7.23%; in [7], 6.4%; in experiment [8] it was 23.5%; in experiment [9], 2.89%.

For the origin of these results see ChEMBL document CHEMBL3988442, “University of Dundee, Small-Polar-MMV Screening Library” (2021).
